Test results as given in PubChem BioAssay.
A number with no mark means an inactive call. For some assays here: Measured potencies and affinities stand elsewhere. Calls of active or inactive are those of the source. Unless noted, no rule for the calls is given here.

Tests used:
[1] = antimalarial activity against Dd2 strain (AID 2302;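 active = growth inhibition above 50% at the single 2 µM test dose, taken to imply half-maximal potency below 2 µM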;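 also: 0% = DMSO untreated growth and 100% = chloroquine plus artemisinin killed control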); settings: P. falciparum Dd2 in RBCs, LDH growth readout, 72 h; at 2 µM; hits give high values
[2] = HepG2 cytotoxicity, primary screen, cytotoxicity control for P. falciparum antimalarial project, cell-based, ATP luminescence (AID 2303;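 active = inhibition above 50%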;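 also: 0% = DMSO wells and 100% = digitonin-killed cells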); settings: HepG2 viability, 24-48 h, at 10 µM, hits give high values
[3] = target: L-lactate dehydrogenase (Plasmodium falciparum (isolate CDC / Honduras)) (UniProt Q27743); experiment: PfLDH activity inhibition – cell lysate, 3D7 strain, counter-screen for P. falciparum growth inhibition project (AID 2304);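 also: 0% = vehicle and 100% = reference inhibitor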; settings: P. falciparum 3D7 crude extract, LDH APAD/NBT absorbance; at 2 µM; hits give high values
L-lactate dehydrogenase (Plasmodium falciparum (isolate CDC / Honduras)), sequence (Q27743 whole entry, looked up): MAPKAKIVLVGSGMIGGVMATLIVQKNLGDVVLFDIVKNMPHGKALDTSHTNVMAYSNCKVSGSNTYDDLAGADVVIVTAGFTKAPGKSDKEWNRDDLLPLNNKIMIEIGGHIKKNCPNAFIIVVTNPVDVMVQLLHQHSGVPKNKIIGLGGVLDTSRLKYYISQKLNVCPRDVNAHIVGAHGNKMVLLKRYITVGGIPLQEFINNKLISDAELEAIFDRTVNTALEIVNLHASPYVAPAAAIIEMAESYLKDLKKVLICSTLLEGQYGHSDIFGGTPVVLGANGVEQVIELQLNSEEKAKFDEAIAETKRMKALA

[4] = inhibition of 3D7 malaria parasite growth – strain 3D7 (AID 2306);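 also: 0% = DMSO wells and 100% = chloroquine plus artemisinin control wells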; settings: P. falciparum 3D7 erythrocytic growth, LDH absorbance, 72 h; at 2 µM; hits give high values
[5] = target: Calcium-dependent protein kinase 1 (Plasmodium falciparum (isolate 3D7)) (UniProt P62344); experiment: PfCDPK1 kinase inhibitors, biochemical, TCAMS library (AID 1159585; cut-off not given, nearly all actives have IC50 up to about 0.98 µM;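 also: inhibitors leave more ATP so luminescence rises with inhibition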); settings: recombinant PfCDPK1, Kinase-Glo ATP depletion luminescence
Calcium-dependent protein kinase 1 (Plasmodium falciparum (isolate 3D7)), sequence (P62344 whole entry, looked up): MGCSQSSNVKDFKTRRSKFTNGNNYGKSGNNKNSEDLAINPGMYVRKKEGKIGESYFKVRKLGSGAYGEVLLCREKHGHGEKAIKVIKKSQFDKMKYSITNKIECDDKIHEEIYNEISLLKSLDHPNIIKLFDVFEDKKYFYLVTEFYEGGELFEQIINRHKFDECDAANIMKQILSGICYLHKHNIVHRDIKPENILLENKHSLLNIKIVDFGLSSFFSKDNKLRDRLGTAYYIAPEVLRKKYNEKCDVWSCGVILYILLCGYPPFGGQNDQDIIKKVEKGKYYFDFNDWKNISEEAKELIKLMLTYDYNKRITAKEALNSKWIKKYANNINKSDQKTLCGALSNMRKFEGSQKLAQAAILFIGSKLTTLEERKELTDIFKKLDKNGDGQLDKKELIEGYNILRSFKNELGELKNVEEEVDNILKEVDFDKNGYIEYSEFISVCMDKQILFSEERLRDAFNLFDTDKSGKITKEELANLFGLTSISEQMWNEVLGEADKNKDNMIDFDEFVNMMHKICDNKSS

[6] = target: Plasmodium falciparum protein kinase 6 (PK6, PF3D7_1337100) (UniProt Q8IDW1); experiment: PfPK6 kinase inhibitors, biochemical, TCAMS library (AID 1159586); settings: recombinant PfPK6, Kinase-Glo ATP depletion luminescence
Plasmodium falciparum protein kinase 6 (PK6, PF3D7_1337100), sequence (Q8IDW1 1-305): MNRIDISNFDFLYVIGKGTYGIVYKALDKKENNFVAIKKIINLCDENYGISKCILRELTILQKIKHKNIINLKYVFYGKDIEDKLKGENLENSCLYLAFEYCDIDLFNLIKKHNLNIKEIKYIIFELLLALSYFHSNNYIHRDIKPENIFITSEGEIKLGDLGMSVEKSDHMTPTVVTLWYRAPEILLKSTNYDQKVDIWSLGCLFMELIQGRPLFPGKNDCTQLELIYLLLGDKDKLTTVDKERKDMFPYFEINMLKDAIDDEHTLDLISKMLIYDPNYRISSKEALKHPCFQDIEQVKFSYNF

[7] = target: Protein kinase 7 (PK7), Plasmodium falciparum 3D7 (PF3D7_0213400) (UniProt Q7YTF7); experiment: inhibition of Plasmodium PK7 catalytic activity – biochemical, TCAMS antimalarial set, Kinase-Glo luminescence (AID 1159587); settings: recombinant PfPK7, Kinase-Glo ATP depletion luminescence
Protein kinase 7 (PK7), Plasmodium falciparum 3D7 (PF3D7_0213400), sequence (Q7YTF7 1-343): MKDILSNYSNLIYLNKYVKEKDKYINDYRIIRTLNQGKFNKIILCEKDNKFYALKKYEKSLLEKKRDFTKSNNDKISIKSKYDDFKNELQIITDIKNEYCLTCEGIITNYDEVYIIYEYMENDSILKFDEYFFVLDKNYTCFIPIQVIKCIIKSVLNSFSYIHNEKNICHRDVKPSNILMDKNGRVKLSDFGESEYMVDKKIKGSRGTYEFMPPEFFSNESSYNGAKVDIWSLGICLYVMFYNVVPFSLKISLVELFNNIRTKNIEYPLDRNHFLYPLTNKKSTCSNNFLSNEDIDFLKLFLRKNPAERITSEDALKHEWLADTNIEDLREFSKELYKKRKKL

[8] = target: Calcium-dependent protein kinase 4 (Plasmodium falciparum (isolate 3D7)) (UniProt Q8IBS5); experiment: PfCDPK4 kinase inhibitors, biochemical, TCAMS library (AID 1159588; cut-off not given, nearly all actives have IC50 up to about 0.91 µM); settings: recombinant PfCDPK4, Kinase-Glo ATP depletion luminescence
Calcium-dependent protein kinase 4 (Plasmodium falciparum (isolate 3D7)), sequence (Q8IBS5 whole entry, looked up): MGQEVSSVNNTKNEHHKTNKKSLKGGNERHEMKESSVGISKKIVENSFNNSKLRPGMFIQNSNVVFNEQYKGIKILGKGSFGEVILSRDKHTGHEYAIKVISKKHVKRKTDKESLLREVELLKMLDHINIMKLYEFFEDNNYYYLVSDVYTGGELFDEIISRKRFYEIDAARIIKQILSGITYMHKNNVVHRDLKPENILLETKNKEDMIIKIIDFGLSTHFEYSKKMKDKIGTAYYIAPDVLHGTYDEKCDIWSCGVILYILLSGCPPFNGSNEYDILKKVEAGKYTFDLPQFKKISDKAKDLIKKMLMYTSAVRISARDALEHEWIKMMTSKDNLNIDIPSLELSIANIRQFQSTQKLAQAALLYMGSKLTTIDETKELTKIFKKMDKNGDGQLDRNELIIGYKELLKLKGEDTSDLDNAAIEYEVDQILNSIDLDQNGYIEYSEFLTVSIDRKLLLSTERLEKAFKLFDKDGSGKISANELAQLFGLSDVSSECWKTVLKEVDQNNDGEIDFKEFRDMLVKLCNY

SMILES | growth inhibition [1] | inhibition [2] | inhibition [3] [%] | growth inhibition [4] | outcome [5] | outcome [6] | outcome [7] | outcome [8]
N#Cc1cccc(-c2ccc(C(=O)Nc3ccc4c(c3)CCN(C3CCC3)CC4)cn2)c1 | 5% | 26% | -2 | 96% (active) | inactive | inactive | inactive | inactive
C[C@H](Cc1ccc(OCCCCCCCOc2ccc(C[C@@H](C)NC[C@H](O)c3cccc(Cl)c3)cc2)cc1)NC[C@H](O)c1cccc(Cl)c1 | 97% (active) | 99% (active) | -6 | 99% (active) | inactive | inactive | inactive | inactive
N#Cc1cccc(NC(=O)c2cccc(S(=O)(=O)NC3CCN(CC4CCCCC4)C3)c2)c1 (stereo not given) | 27% | 29% | 1 | 101% (active) | inactive | inactive | inactive | inactive
FC(F)(F)c1ccc(/C=C/c2cncnc2Nc2ccc3nc(Cc4ccccc4)[nH]c3c2)cc1 | 101% (active) | 21% | 1 | 100% (active) | inactive | inactive | inactive | inactive
CC(C)Cn1c(Sc2ccc(C#N)c([N+](=O)[O-])c2)nnc1-c1ccccc1Cl | 46% | 18% | 2 | 93% (active) | inactive | inactive | inactive | inactive
O=S(=O)(Nc1cccc(CCN2CCCCC2CCN2CCCC2)c1)c1cccc2ccccc12 (stereo not given) | 6% | 23% | 3 | 97% (active) | inactive | inactive | inactive | inactive
COc1ccc2nc(NC3=NC4(c5ccccc5)N=C(Nc5nc6ccc(OC)cc6[nH]5)NC4(c4ccccc4)N3)[nH]c2c1 (stereo not given) | 85% (active) | -5% | -6 | 100% (active) | inactive | inactive | inactive | inactive
Cc1nc(N)nc(N)c1Oc1cccc(Cl)c1 | -3% | 49% | 3 | 94% (active) | inactive | inactive | inactive | inactive
Oc1cc(Nc2ccnc3cc(-c4ccc(CN5CCCCC5)o4)ccc23)c(Cl)cc1F | 81% (active) | 30% | 5 | 101% (active) | inactive | inactive | inactive | inactive
Oc1ccc(CCNc2nc(NCCCOc3ccccc3-c3cccc(C(F)(F)F)c3)nc(N3CCNCC3)n2)cc1 | 5% | 24% | -1 | 93% (active) | inactive | inactive | inactive | inactive
Cc1[nH]nc2cc(Nc3nccc(Nc4ccc(Oc5ccccc5)cc4)n3)ccc12 | 98% (active) | 8% | -7 | 101% (active) | inactive | inactive | inactive | inactive
CCOc1cc(Cl)c(C(C)NC(=O)c2ccccc2)cc1OCC (stereo not given) | 49% | -3% | -1 | 91% (active) | inactive | inactive | inactive | inactive
CC(C)N(Cc1cnc(N)c(C#N)n1)c1ccc(Cl)c(Cl)c1 | 63% (active) | -1% | -5 | 97% (active) | inactive | inactive | inactive | inactive
O=C(/C=C/c1ccc([N+](=O)[O-])cc1)N1CCC(NS(=O)(=O)c2ccc(F)cc2)CC1 | -2% | -7% | -10 | 96% (active) | inactive | inactive | inactive | inactive
CCCc1ccc(NC(=O)c2cccc(CN3CCCN(Cc4cccc(O)c4)CC3)c2)cc1 | 40% | 15% | -2 | 97% (active) | inactive | inactive | inactive | inactive
COc1nc2c(CCN3CCC(NCc4ccc5c(c4)NC(=O)CO5)CC3)c(Cl)cnc2cc1F | 21% | 15% | 6 | 99% (active) | inactive | inactive | inactive | inactive
Cc1cccc(C(=O)Nc2ccnc(N3CCC(N(C)Cc4cccc(C#N)c4)CC3)c2)c1 | 52% (active) | 5% | -2 | 101% (active) | inactive | inactive | inactive | inactive
COc1nc2c(CCN3CCC(NCc4ccc5c(c4)NCCO5)CC3)c(Cl)cnc2cc1F | 98% (active) | 23% | 1 | 102% (active) | inactive | inactive | inactive | inactive
CCN(CC)CCN(CCN(CC)CC)c1ccc2c(c1)Sc1c(Cl)ccc(Cl)c1S2 | 94% (active) | 31% | -5 | 98% (active) | inactive | inactive | inactive | inactive
O=C(NC(CCCN1CCC2(CC1)OCc1ccccc12)c1ccc(Cl)c(Cl)c1)c1cc(C(F)(F)F)cc(C(F)(F)F)c1 (stereo not given) | 99% (active) | 55% (active) | 5 | 100% (active) | inactive | inactive | inactive | inactive

SMILES | growth inhibition [1] | inhibition [2] | inhibition [3] [%] | growth inhibition [4] | outcome [5] | outcome [6] | outcome [7] | outcome [8]
Cc1ccccc1CNC(=O)Nc1cccc(-c2csc(N=C(N)N)n2)c1 | 14% | 2% | -2 | 99% (active) | inactive | inactive | inactive | inactive
CCCCCN(C(=O)Nc1cc(C(F)(F)F)cc(C(F)(F)F)c1)C(C)c1nc2ccccc2c(=O)n1CC (stereo not given) | 101% (active) | -3% | 3 | 100% (active) | inactive | inactive | inactive | inactive
O=C(Nc1ccccc1Br)c1cn(-c2ccccc2)nc1-c1cccc([N+](=O)[O-])c1 | 36% | 7% | -5 | 92% (active) | inactive | inactive | inactive | inactive
N#Cc1ccc(CN2CCC(Oc3ccc(NC(=O)c4cccs4)cc3)CC2)cc1 | 82% (active) | 10% | -3 | 83% (active) | inactive | inactive | inactive | inactive
COc1ccc2c(NN=Cc3ccccc3Cl)cc(C)nc2c1 | 99% (active) | 5% | 2 | 101% (active) | inactive | inactive | inactive | inactive
CCCNCc1ccc(-c2ccc(CN(Cc3cnc(C)cn3)C(=O)/C=C/c3ccccc3C)cc2)nc1 | 15% | 7% | 5 | 95% (active) | inactive | inactive | inactive | inactive
O=C(NCCN1CCOCC1)c1ccc(-c2ccc(CNCCCc3ccccc3)cc2)nc1 | 10% | -11% | -1 | 97% (active) | inactive | inactive | inactive | inactive
O=C(COc1ccccc1)N(Cc1ccc(-c2ccc(CNC3Cc4ccccc4C3)cc2)cc1)C1CCNCC1 | 8% | 26% | -1 | 100% (active) | inactive | inactive | inactive | inactive
Cc1cc(NC(=O)c2cccs2)ccc1OC1CCN(Cc2ccc(C#N)cc2)C1 (stereo not given) | 61% (active) | 13% | -2 | 82% (active) | inactive | inactive | inactive | inactive
C=CCOC(=O)N1CCC(CNCc2cccc(-c3cccc(-c4nc5ccc(F)cc5[nH]4)c3)c2)C1 (stereo not given) | 49% | 20% | 0 | 102% (active) | inactive | inactive | inactive | inactive
N#Cc1ccc(/C=C/C(=O)NCCCCCN2CCCN(C(=O)Nc3ccc(Cl)c(C(F)(F)F)c3)CC2)cc1 | 13% | 28% | 0 | 98% (active) | inactive | inactive | inactive | inactive
NC(N)=NN=C1C=Cc2cccc3cccc1c23 | 49% | 9% | 1 | 100% (active) | inactive | inactive | inactive | inactive
CN(C)CCCOc1cc(NC(=O)Nc2ccc(-c3ccncc3)c3ccccc23)ccc1I | 97% (active) | 46% | 1 | 101% (active) | inactive | inactive | inactive | inactive
O=C(Nc1ccc(N2CCCCC2)c(Cl)c1)c1ncn[nH]1 | 93% (active) | -4% | -6 | 93% (active) | inactive | inactive | inactive | inactive
O=C(/C=C/c1ccc(F)cc1)NC1CCC(CCN2CCCN(c3ccc(C(F)(F)F)cn3)CC2)CC1 (stereo not given) | 13% | 29% | -1 | 97% (active) | inactive | inactive | inactive | inactive
CC(=O)NC1=NC(C)(C)N(OCCCOc2ccc(Cl)c(Cl)c2)C(NC(C)=O)=N1 | 94% (active) | 65% (active) | 0 | 96% (active) | inactive | inactive | inactive | inactive
Cc1noc(C)c1-c1ccc2c(Nc3ccccc3C(C)(C)C)c(C(=O)NCc3ccc(C(F)(F)F)cc3)cnc2c1 | 50% (active) | 30% | 0 | 99% (active) | inactive | inactive | inactive | inactive
COc1cccc(-c2cnc(N)c(-c3nc4ccc(C(F)(F)F)cc4[nH]3)c2)c1 | 30% | 5% | -4 | 99% (active) | inactive | inactive | inactive | inactive
CCCCNC[C@@H](O)[C@H](Cc1ccccc1)NC(=O)c1cc2c3c(c1)c(CC)cn3CCS(=O)(=O)N2C | 98% (active) | -6% | -3 | 99% (active) | inactive | inactive | inactive | inactive
Oc1ccc(Cl)cc1-c1cc(C(F)(F)F)nc(-c2ccccc2)n1 | 92% (active) | 20% | 3 | 99% (active) | inactive | inactive | inactive | inactive
